miR122 inh = miR-122 suppressors via Renilla sensor increase, primary screen, cell-based, Huh7 psiCHECK-miR122, Renilla luciferase, single point; activation, % at 12.5 µM; 0.14% of 340,000 active; 48 h;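 active means mean activation of 30% or more, with every replicate also reaching 30%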;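 further: 0% = median of neutral control wells and 100% = median of positive control wells; higher luciferase signal means stronger suppression of miR-122 activity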
Starred values were filed as active, the others as inactive. This is one part of a sample in which hits are shown more often than they occur.

Screening C[C@H]1CN([C@@H](C)CO)S(=O)(=O)c2ccc(Br)cc2O[C@H]1CN(C)CC1CCOCC1 returned miR122 inh -2.
C[C@@H]1CN([C@@H](C)CO)C(=O)c2cc(C#CC3CC3)cnc2O[C@H]1CN(C)Cc1ccncc1 was read as miR122 inh -1.
C[C@@H]1CN([C@@H](C)CO)S(=O)(=O)c2ccc(C#CC3CC3)cc2O[C@H]1CN(C)C(=O)C1CC1 was read as miR122 inh -27.
Screening CCN(CC)CCNC(=O)c1ccc(NC(=O)c2cn(-c3ccc(F)cc3)nc2-c2cccc(OC)c2)cc1 returned miR122 inh 68*.
`Cc1ccc(S(=O)(=O)N(C)C[C@H]2Oc3ccc(NC(=O)Nc4ccc(C(F)(F)F)cc4)cc3C(=O)N([C@H](C)CO)C[C@H]2C)cc1` gave miR122 inh -93.
CCCNC(=O)N1C[C@H](C)[C@@H](OC)CN(C)C(=O)c2cc(NS(=O)(=O)CC)ccc2OC[C@@H]1C was read as miR122 inh 2.
Screening C/C=C/c1ccc2c(c1)O[C@H](CN(C)S(C)(=O)=O)[C@H](C)CN([C@H](C)CO)S2(=O)=O returned miR122 inh -13.
`COc1ccccc1-c1cnc2c(c1)C(=O)N([C@H](C)CO)C[C@@H](C)[C@H](CN(C)Cc1ccccc1)O2` gave miR122 inh -5.
C[C@@H]1CN([C@H](C)CO)S(=O)(=O)c2ccc(-c3ccc(C(=O)N(C)C)cc3)cc2O[C@@H]1CN(C)C(=O)C1CCOCC1 was read as miR122 inh 20.
For C[C@H]1CN([C@@H](C)CO)C(=O)c2cc(-c3ccc(F)cc3)cnc2O[C@H]1CN(C)Cc1ccc(C(=O)O)cc1 the results were miR122 inh -27.
`CNC[C@@H]1Oc2cc(C#CCC3CCCC3)ccc2S(=O)(=O)N([C@@H](C)CO)C[C@H]1C` gave miR122 inh -10.
`Cc1ccc(S(=O)(=O)N(C)C[C@H]2Oc3ncc(C#CCC(C)C)cc3C(=O)N([C@H](C)CO)C[C@@H]2C)cc1` gave miR122 inh -54.
Screening COc1ccc(CN(C(=O)c2ccc(-c3ccccc3)[nH]2)C(C(=O)NCC2CCCO2)c2ccc(C)o2)cc1 (stereo not drawn) returned miR122 inh -230.
`C[C@@H]1CN([C@H](C)CO)S(=O)(=O)c2ccc(-c3cncnc3)cc2O[C@H]1CN(C)C(=O)Cc1cccnc1` gave miR122 inh -1.
C[C@@H]1CN([C@@H](C)CO)S(=O)(=O)c2ccc(C#CCC3CCCC3)cc2O[C@H]1CN(C)C(=O)c1ccccn1 was read as miR122 inh -4.
Screening CNC[C@H]1Oc2cc(-c3ccccc3OC)ccc2S(=O)(=O)N([C@@H](C)CO)C[C@@H]1C returned miR122 inh -1.
For CCC(=O)Nc1ccc2c(c1)OC[C@@H](C)NC[C@H](C)[C@H](OC)CN(C)C2=O the results were miR122 inh -1.
For Cc1cccc(NS(=O)(=O)c2cccc(C(=O)N3CCCCCCC3)c2)c1 the results were miR122 inh -163.
For COc1ccc(NC(=O)N(C)C[C@@H]2Oc3ncc(Br)cc3C(=O)N([C@H](C)CO)C[C@@H]2C)cc1 the results were miR122 inh -31.
For Cc1noc(C)c1NC(=O)N(C)C[C@@H]1Oc2ncc(C#Cc3cccc(F)c3)cc2C(=O)N([C@H](C)CO)C[C@@H]1C the results were miR122 inh 11.
Screening C[C@@H]1CN([C@@H](C)CO)C(=O)c2cc(N(C)C)ccc2O[C@@H]1CN(C)C(=O)Nc1ccc(F)cc1 returned miR122 inh -103.
Screening COCC#Cc1cnc2c(c1)C(=O)N([C@@H](C)CO)C[C@@H](C)[C@@H](CN(C)Cc1ccccc1)O2 returned miR122 inh 0.
Screening C[C@H](CO)N1C[C@H](C)[C@H](CN(C)S(=O)(=O)c2ccc(F)cc2)Oc2ncc(/C=C/c3ccccc3)cc2C1=O returned miR122 inh 7.
Screening C[C@@H]1CN([C@H](C)CO)S(=O)(=O)c2ccc(C3=CCCCC3)cc2O[C@@H]1CN(C)C(=O)Nc1ccc2c(c1)OCO2 returned miR122 inh 32*.
C[C@@H]1CN([C@H](C)CO)S(=O)(=O)c2ccc(-c3ccc(C(=O)N(C)C)cc3)cc2O[C@H]1CN(C)C(=O)C1CCOCC1 was read as miR122 inh -15.
Screening CCC(=O)N(C)C[C@@H]1Oc2ncc(C#C[C@H](C)O)cc2C(=O)N([C@@H](C)CO)C[C@H]1C returned miR122 inh -1.
`C[C@H]1CN([C@@H](C)CO)C(=O)c2cc(C#CC3(O)CCCC3)cnc2O[C@@H]1CN(C)S(=O)(=O)c1ccccc1` gave miR122 inh -3.
For COCC(=O)N(C)C[C@H]1Oc2cc(C#Cc3cccnc3)ccc2S(=O)(=O)N([C@H](C)CO)C[C@H]1C the results were miR122 inh 51*.
`CCNc1nc(N)nc(Oc2ccc(OCCOc3ccccc3)nn2)n1` gave miR122 inh -151.
`C[C@@H]1CN([C@H](C)CO)S(=O)(=O)c2ccc(C#CCC3CCCC3)cc2O[C@@H]1CN(C)C(=O)c1ccccn1` gave miR122 inh -14.
`COc1ccc(NC(=O)N(C)C[C@@H]2Oc3ncc(C4=CCCC4)cc3C(=O)N([C@@H](C)CO)C[C@@H]2C)cc1` gave miR122 inh 2.
For C/C=C/c1cnc2c(c1)C(=O)N([C@H](C)CO)C[C@@H](C)[C@@H](CN(C)S(=O)(=O)c1ccc(C)cc1)O2 the results were miR122 inh 4.
COc1ccccc1NS(=O)(=O)c1cc(NC(=S)NCC2CCCO2)ccc1C (stereo not drawn) was read as miR122 inh -99.
Screening C[C@@H]1CN([C@@H](C)CO)C(=O)c2cc(-c3ccc(F)cc3)cnc2O[C@H]1CN(C)Cc1cccnc1 returned miR122 inh 2.
C[C@@H]1CN([C@@H](C)CO)S(=O)(=O)c2ccc(Br)cc2O[C@@H]1CN(C)CC1CCOCC1 was read as miR122 inh 6.
Screening CSc1cccc(NS(=O)(=O)c2ccccc2)c1 returned miR122 inh 35*.
`C[C@H]1CN([C@@H](C)CO)C(=O)c2cc(C#CC3(O)CCCC3)cnc2O[C@H]1CN(C)Cc1cncnc1` gave miR122 inh -4.
`c1ccc(-c2nnc3n2CCCC3)cc1` gave miR122 inh 33*.
`C[C@@H]1CN([C@@H](C)CO)S(=O)(=O)c2ccc(-c3cccnc3)cc2O[C@@H]1CN(C)Cc1ccccn1` gave miR122 inh 2.
For CC(C)CC#Cc1cnc2c(c1)C(=O)N([C@H](C)CO)C[C@H](C)[C@H](CN(C)C(=O)C1CCCCC1)O2 the results were miR122 inh -2.
Screening C[C@@H]1CN([C@H](C)CO)S(=O)(=O)c2ccc(C#Cc3ccccn3)cc2O[C@@H]1CN(C)Cc1cccc(F)c1 returned miR122 inh -32.
For CC(=O)N(C)C[C@H]1Oc2cc(C#C[C@H](C)O)ccc2S(=O)(=O)N([C@@H](C)CO)C[C@H]1C the results were miR122 inh 5.
Screening C/C=C/c1ccc2c(c1)O[C@@H](CN(C)C(=O)c1cccnc1)[C@@H](C)CN([C@@H](C)CO)S2(=O)=O returned miR122 inh -3.
Screening C[C@H](CO)N1C[C@H](C)[C@H](CN(C)C(=O)C2CC2)Oc2cc(-c3ccncc3)ccc2S1(=O)=O returned miR122 inh 5.
For CN1C(=O)c2cc(NC(=O)Nc3ccccc3F)ccc2OC[C@@H]2O[C@@H](CC(=O)NCc3ccc(-c4ccccc4)cc3)CC[C@H]21 the results were miR122 inh 48*.
C/C=C/c1ccc2c(c1)O[C@H](CN(C)C(=O)CC1CC1)[C@@H](C)CN([C@@H](C)CO)S2(=O)=O was read as miR122 inh -4.

Compound activity deposited in PubChem BioAssay by Broad Institute.
